The values that follow come from PubChem BioAssay (NCATS).

Where “and” joins values, the source holds several entries; their conditions need not be identical. Equal values may be shown once. Results filed as inconclusive are left out. Calls of active or inactive are those of the source. Unless noted, calls come from the whole dose curve; as a rule, active = well fitted curve in the direction sought with a large enough effect; inconclusive = small, poorly fitted or top-dose-only effect, or another doubt; inactive = no such curve, though single readings can be large; an effect the other way counts as inactive or inconclusive.

For test [1], the target named is Alpha-galactosidase A (Homo sapiens) (UniProt P06280). Description: Counterscreen for Glucocerebrosidase Inhibitors: qHTS Assay for Human alpha-Galactosidase at pH 4.5 (AID 992). Note: 0% is about no effect. Put shortly:
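Concentration-response curves (0.7 nM to 77 uM final) were modeled with the Hill equation to give AC50. Reactions: 2 nM enzyme, 80 uM fluorogenic alpha-galactoside, pH 4.5 citric acid buffer, 20 min, room temperature.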
For orientation: A counterscreen serves to expose hits that act by an unwanted route or on another target.

In test [2] the target is alpha-glucosidase (Oryza sativa, rice) (UniProt Q653V4). Description: Counterscreen for Glucocerebrosidase Inhibitors: qHTS Assay for Rice alpha-Glucosidase at pH 5.0 (AID 997).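 Note: 0% = full activity with enzyme and -100% = basal without enzyme.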 The gist of the method: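 Rice alpha-glucosidase (4 nM final) with 400 uM 4-methylumbelliferyl-alpha-D-glucopyranoside in citrate buffer pH 5.0, 20 min at room temperature, stopped at pH 10; fluorescence 365/440 nm, compounds 0.7 nM–77 uM, AC50 from Hill fits.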

The nature of test [3]: qHTS Assay for Lipid Storage Modulators (AID 1519; calls by dose curve; for activity change, negative = inhibition: % is set by controls: 0 for no effect and ±100 for the full control effect). Particulars: Drosophila S3 cells, BODIPY lipid droplet/cell ratio, laser cytometry, cells loaded with oleic acid; for activity change, negative = inhibition: at 57.5 µM (top of the series). Put shortly:
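Cells seeded at 5,000 per well were treated with compounds over a concentration series and loaded with oleic acid (400 uM, as added). Lipid droplet fluorescence (488 nm excitation, 500-530 nm channel) was read by laser-scanning cytometry and normalized to 20 uM Triacsin C.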

Test [4] in a line: Cell Viability - LYMP2-025 (AID 976). Note: potency is the fitted concentration of half-maximal effect. The gist of the method:
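Human lymphoblastoid LYMP2-025 cells (2500/well) were pre-incubated 5 hr at 37 C, then treated with compounds for 24 hr at 37 C in complete medium. Viability was read as intracellular ATP by CellTiter-Glo luminescence; AC50 from Hill fits.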

Test [5] in a line: Cell Viability - LYMP2-002 (AID 977).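 Note: compound exposure lasted 24 h at 37 °C.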 Note: potency is the fitted concentration of half-maximal effect. The gist of the method: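 Human lymphoblastoid LYMP2-002 cells, 2500 per well, exposed to compounds for 24 h at 37 C in complete medium; viability read as intracellular ATP by CellTiter-Glo luminescence, AC50 from Hill fits.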
Test [6] is described as follows: Cell Viability - LYMP2-006 (AID 978). Note: nearly all actives have a fitted effect of over 60% in size. Note: potency is the fitted concentration of half-maximal effect. The gist of the method:
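Cells are seeded at 2500 per well and rested 5 hr at 37 C. Compounds are added across a concentration series for 24 hr at 37 C, after which ATP is quantified by luciferase luminescence.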

The nature of test [7]: Cell Viability - LYMP2-007 (AID 979).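 Note: cells exposed to compound for 24 h before reading; nearly all actives have a fitted effect of over 60% in size.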 Note: potency is the fitted concentration of half-maximal effect. The gist of the method: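 Human lymphoblastoid cells (2500/well) were plated in complete medium, incubated 5 hr at 37 C, then exposed to compounds for 24 hr at 37 C. Intracellular ATP was read by CellTiter-Glo luminescence after 30 min at room temperature; AC50 from Hill fits.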
Test [8] in a line: Cell Viability - LYMP2-008 (AID 980). Note: nearly all actives have a fitted effect of over 60% in size. Note: potency is the fitted concentration of half-maximal effect. Put shortly:
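Human lymphoblastoid cells (2500/well) were plated, held 5 hr at 37 C, then exposed to compounds for 24 hr at 37 C in complete medium. Intracellular ATP was read by CellTiter-Glo luminescence; AC50 from Hill-fitted concentration-response.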

Test [9] can be described thus: Cell Viability - LYMP2-010 (AID 981). Note: nearly all actives have a fitted effect of over 55% in size. Note: potency is the fitted concentration of half-maximal effect. The gist of the method:
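Human lymphoblastoid LYMP2-010 cells (2500/well) were preincubated 5 hr at 37 C, then exposed to compounds for 24 hr at 37 C in complete medium. Intracellular ATP was measured by CellTiter-Glo luminescence after 30 min at room temperature; AC50 from Hill-fitted concentration-response.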

Test [10] in a line: Cell Viability - LYMP2-012 (AID 982).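 Note: cellular ATP by luciferase luminescence where a drop means cytotoxicity; cells exposed to compound for one day before reading; nearly all actives have a fitted effect of over 55% in size.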 Note: potency is the fitted concentration of half-maximal effect.
The nature of test [11]: Cell Viability - LYMP2-014 (AID 983). Note: nearly all actives have a fitted effect of over 50% in size. Note: potency is the fitted concentration of half-maximal effect. Put shortly:
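Human lymphoblastoid cells (2500/well) were pre-incubated 5 hr at 37 C, then exposed to compounds in complete medium for 24 hr at 37 C. Intracellular ATP was read by CellTiter-Glo luminescence after 30 min at room temperature; AC50 from Hill fits.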

Test [12] in a line: Cell Viability - LYMP2-016 (AID 984). Note: nearly all actives have a fitted effect of over 55% in size. Note: potency is the fitted concentration of half-maximal effect. The gist of the method: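 Cells were seeded at 2500 per well and rested 5 hr before a 24 hr compound exposure at 37 C. Viability was then gauged as cellular ATP by luciferase luminescence, with AC50 values fitted to the Hill equation.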
Test [13] can be described thus: Cell Viability - LYMP2-018 (AID 985). Note: nearly all actives have a fitted effect of over 50% in size. Note: potency is the fitted concentration of half-maximal effect. Put shortly: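 Human lymphoblastoid cells (2500/well) were pre-incubated 5 hr at 37 C, then exposed to compounds for 24 hr at 37 C in complete medium. Viability was read as intracellular ATP by CellTiter-Glo luminescence; AC50 values came from Hill-equation fits.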
Test [14] is described as follows: Cell Viability - LYMP2-020 (AID 986). Note: nearly all actives have a fitted effect of over 55% in size. Note: potency is the fitted concentration of half-maximal effect. The gist of the method: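 Human lymphoblastoid cells, 2500/well, were pre-incubated 5 hr at 37 C, then exposed to compounds for 24 hr at 37 C in complete medium. Intracellular ATP was read by CellTiter-Glo luminescence, and AC50 was derived by Hill fitting of concentration-response data.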
Test [15] can be described thus: Cell Viability - LYMP2-022 (AID 987). Note: nearly all actives have a fitted effect of over 55% in size. Note: potency is the fitted concentration of half-maximal effect. Put shortly:
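Human lymphoblastoid cells, 2500/well, preincubated 5 hr at 37 C, then exposed to compounds over a concentration range for 24 hr at 37 C in complete medium. Viability read as intracellular ATP by CellTiter-Glo luminescence after 30 min at room temperature; AC50 from Hill fits.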

A short description of test [16]: Cell Viability - LYMP2-024 (AID 988). Note: nearly all actives have a fitted effect of over 60% in size. Note: potency is the fitted concentration of half-maximal effect. The gist of the method:
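Human lymphoblastoid cells (2500/well) in complete medium were preincubated 5 hr at 37 C, then exposed to compounds for 24 hr at 37 C. Intracellular ATP was read by CellTiter-Glo luminescence; AC50 from Hill-equation fits of concentration-response data.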

The nature of test [17]: Cell Viability - LYMP2-026 (AID 989). Note: nearly all actives have a fitted effect of over 50% in size. Note: potency is the fitted concentration of half-maximal effect. Put shortly: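 Human lymphoblastoid cells (2500/well) in complete medium were preincubated 5 hr at 37 C, then exposed to compounds for 24 hr at 37 C. Cellular ATP was read by CellTiter-Glo luminescence; AC50 from Hill-equation fits of concentration-response data.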
The nature of test [18]: Cell Viability - LYMP1-002 - Assay at 24 hr (AID 993). Note: potency is the fitted concentration of half-maximal effect. Put shortly:
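Human lymphoblastoid LYMP1-002 cells, 2500/well in complete medium, were treated with compounds for 24 h at 37 C; intracellular ATP was read by CellTiter-Glo luminescence. AC50 values came from Hill-equation fits of qHTS concentration-response data.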

Test [19] can be described thus: Cell Viability - LYMP1-002 - Assay at 40 hr (AID 994). Note: nearly all actives have a fitted effect of over 60% in size. Note: potency is the fitted concentration of half-maximal effect. Put shortly:
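Human lymphoblastoid cells, 2500/well in complete medium, were preincubated 5 hr at 37 C, then exposed to compounds for 40 hr at 37 C. Intracellular ATP was read by CellTiter-Glo luminescence after 30 min at room temperature; AC50 from Hill-equation fits.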

Setting [20] is: measured here: cell count channel max response.
Setting [21] is: measured here: lipid channel max response.

Alpha-galactosidase A (Homo sapiens), sequence (P06280 whole entry, looked up): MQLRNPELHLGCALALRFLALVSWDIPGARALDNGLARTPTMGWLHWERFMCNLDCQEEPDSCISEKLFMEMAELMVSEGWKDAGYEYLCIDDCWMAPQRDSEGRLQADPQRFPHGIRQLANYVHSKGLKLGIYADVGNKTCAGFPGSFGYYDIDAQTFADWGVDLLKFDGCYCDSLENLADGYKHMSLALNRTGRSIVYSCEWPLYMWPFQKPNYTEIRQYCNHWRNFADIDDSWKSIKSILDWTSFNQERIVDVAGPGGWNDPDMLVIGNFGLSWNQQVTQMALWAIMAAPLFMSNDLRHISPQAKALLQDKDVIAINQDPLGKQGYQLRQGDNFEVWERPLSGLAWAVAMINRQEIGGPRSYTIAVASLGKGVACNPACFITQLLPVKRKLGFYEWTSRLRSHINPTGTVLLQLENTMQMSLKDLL

Take `NC(N)=NC(=O)c1nc(Cl)c(N2CCCCCC2)nc1N`: the outcome in test [1] and in test [2] was inactive. Also, the activity change, negative = inhibition in [3] is -1.28% (inactive) and 0.178% (inactive). Besides, the max response in test [3] (setting [20]) was 5.25% and -33%; in test [3] (setting [21]), 6.67% and -33.1%.
With `CCCOC(=O)c1ccc(O)cc1`, the Potency result in [4], in [5], in test [6], in test [7], in test [8] and in [9] was “inactive” throughout. Moreover, the Potency result in test [10], in [11], in test [12], in test [13], in [14] and in test [15] was “inactive” each time. Besides, the Potency result in [16], in [17], in test [18] and in test [19] was “inactive” in each case.
In the case of `N#C/C(=C\c1ccc(O)c(O)c1)C(=O)c1ccc(O)c(O)c1`, the outcome in test [1] and in test [2] was inactive. The activity change, negative = inhibition in test [3] was -0.353% (inactive). Moreover, the max response in test [3] (setting [20]) is 19.5%; in test [3] (setting [21]), 19.3%.
With `CN1CCc2cc(NC(=O)Nc3cccnc3)ccc21`, the compound was called inactive in test [1] and in [2]. Further, the activity change, negative = inhibition in test [3] was 0.252% (inactive). Besides, the max response in test [3] (setting [20]) was found to be 32.8%; in test [3] (setting [21]), 37.5%.
On to `CCN1/C(=C/C(C)=O)Sc2ccc(OC)cc21`, for which the compound was classed as inactive in [1] and in test [2]. In addition, in test [3], the activity change, negative = inhibition is 0.847% (inactive). Besides, the max response in test [3] (setting [20]) is -21.8%; in [3] (setting [21]), -21.7%.
For `O=C(O)c1cc([N+](=O)[O-])ccc1NCCCc1ccccc1`, the result in test [1] and in [2] was inactive. The activity change, negative = inhibition in [3] is 0.312% (inactive). The figures for the max response in test [3] (setting [20]) and in [3] (setting [21]) were -11.5% and -12.2%, respectively.
On to `O=C(Nc1cccc(C(=O)Nc2ccc(S(=O)(=O)O)c3cc(S(=O)(=O)O)cc(S(=O)(=O)O)c23)c1)Nc1cccc(C(=O)Nc2ccc(S(=O)(=O)O)c3cc(S(=O)(=O)O)cc(S(=O)(=O)O)c23)c1`, for which the outcome in test [1] and in [2] was inactive. Also, in test [3], the activity change, negative = inhibition was 2.61% (inactive). In addition, the max response is -8.67% in test [3] (setting [20]) and -6.27% in [3] (setting [21]).
As for `O=C(O)c1cc(=O)c2ccccc2[nH]1`, the compound was called inactive in test [1] and in [2]. Besides, the activity change, negative = inhibition in test [3] is 3.93% (inactive) [middle of 4 runs].
Take `NCCO`: the Potency entry in [4], in [5], in test [6], in [7], in [8] and in test [9] was “inactive” each time. The Potency entry in [10], in [11], in test [12], in test [13], in [14] and in test [15] was “inactive” throughout. Besides, the Potency entry in [16], in [17], in test [18] and in [19] was “inactive” throughout.
Turning to `CN(C)c1ccc(C(=C2C=CC(=[N+](C)C)C=C2)c2ccccc2)cc1`, the Potency in test [4] is 501 nM (active); in test [5], 398 nM (active); in test [6], 501 nM (active); in [7] it was 251 nM (active); in test [8], 316 nM (active); in test [9] it was 251 nM (active). Moreover, the Potency is 158 nM (active) in test [10]; 251 nM (active) in test [11]; 501 nM (active) in test [12]; 199 nM (active) in test [13]; 316 nM (active) in [14]; 126 nM (active) in test [15]. The Potency in [16] was 199 nM (active); in [17] it was 316 nM (active); in [18], 794 nM (active); in test [19] it was 1000 nM (active).
